According to PubChem BioAssay AID1159580 (chemical genetic matrix, 2015):
About 2,000 (36%) of roughly 5,500 compounds were called active. About 18% were inconclusive and are not listed. Cut-off read from the data, not from the text of the source: active = normalized growth mostly below about 0.91 (no sharp cut-off); inconclusive = no clear call, values can overlap the other calls; inactive = mostly above about 0.92. The list shows a part of the results.

Experiment: chemical genetic growth profiling, strain panel (AID 1159580);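 note: tested at 20 µM; growth read once vehicle control cultures reached saturation at 30 °C; 1 = growth at the plate median or of vehicle wells; lower values mean less growth of the strain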
Settings: growth OD
[1] = S. cerevisiae deletion strains, locus YBR229C, strain ROT2, active compounds read low
[2] = S. cerevisiae deletion strains, locus YDL101C, strain DUN1, active compounds read low
[3] = S. cerevisiae deletion strains, locus YEL061C, strain CIN8, active compounds read low
[4] = S. cerevisiae deletion strains, locus YGR078C, strain PAC10, active compounds read low
[5] = S. cerevisiae deletion strains, locus YHR030C, strain SLT2, active compounds read low
[6] = S. cerevisiae deletion strains, locus YJR043C, strain POL32, active compounds read low
[7] = S. cerevisiae deletion strains, locus YLR039C, strain RIC1, active compounds read low
[8] = S. cerevisiae deletion strains, locus YLR262C, strain YPT6, active compounds read low
[9] = S. cerevisiae deletion strains, locus YNL153C, strain GIM3, active compounds read low
[10] = S. cerevisiae deletion strains, locus YPL241C, strain CIN2, active compounds read low
[11] = S. cerevisiae strains, strain wild type, active compounds read low

Measured: normalized growth

COC(=O)C[C@H]1C(C)(C)[C@H](O)[C@@H]2CC3=C4CC(O)O[C@@H](c5ccoc5)[C@]4(C)CCC3[C@@]1(C)C2=O (stereo partly drawn)
inactive: S. cerevisiae deletion strains, locus YBR021W, strain FUR4, active compounds read low 1.01 | [1] 0.948 | S. cerevisiae deletion strains, locus YCL029C, strain bik1, active compounds read low 0.969 | S. cerevisiae deletion strains, locus YDL035C, strain GPR1, active compounds read low 0.974 | S. cerevisiae deletion strains, locus YDL074C, strain BRE1, active compounds read low 0.966 | [2] 0.99 | S. cerevisiae deletion strains, locus YDL185W, strain tfp1, active compounds read low 0.971 | S. cerevisiae deletion strains, locus YDL192W, strain arf1, active compounds read low 0.978 | S. cerevisiae deletion strains, locus YDR101C, strain arx1, active compounds read low 0.983 | S. cerevisiae deletion strains, locus YDR162C, strain NBP2, active compounds read low 0.984 | S. cerevisiae deletion strains, locus YDR318W, strain mcm21, active compounds read low 0.992 | S. cerevisiae deletion strains, locus YDR388W, active compounds read low 0.979 | S. cerevisiae deletion strains, locus YDR502C, strain sam2, active compounds read low 1.02 | [3] 0.974 | S. cerevisiae deletion strains, locus YER110C, active compounds read low 0.985 | S. cerevisiae deletion strains, locus YER155C, strain BEM2, active compounds read low 1 | S. cerevisiae deletion strains, locus YER167W, strain BCK2, active compounds read low 0.969 | S. cerevisiae deletion strains, locus YGL078C, strain dbp3, active compounds read low 1.03 | S. cerevisiae deletion strains, locus YGL086W, strain mad1, active compounds read low 1 | S. cerevisiae deletion strains, locus YGL248W, strain PDE1, active compounds read low 0.991 | [4] 1.02 | S. cerevisiae deletion strains, locus YGR135W, strain pre9, active compounds read low 1.07 | S. cerevisiae deletion strains, locus YGR229C, strain SMI1, active compounds read low 1.02 | S. cerevisiae deletion strains, locus YGR252W, strain gcn5, active compounds read low 1.03 | [5] 0.996 | S. cerevisiae deletion strains, locus YHR079C, strain IRE1 (second series), active compounds read low 0.993 | S. cerevisiae deletion strains, locus YHR094C, strain hxt1, active compounds read low 0.984 | S. cerevisiae deletion strains, locus YHR129C, strain ARP1, active compounds read low 0.99 | S. cerevisiae deletion strains, locus YHR200W, strain rpn10, active compounds read low 0.999 | S. cerevisiae deletion strains, locus YIL066C, strain RNR3, active compounds read low 0.948 | S. cerevisiae deletion strains, locus YIL073C, strain SPO22, active compounds read low 0.964 | S. cerevisiae deletion strains, locus YIL125W, strain kgd1, active compounds read low 0.986 | S. cerevisiae deletion strains, locus YIR030C, strain dcg1, active compounds read low 0.99 | S. cerevisiae deletion strains, locus YJL095W, strain BCK1, active compounds read low 0.993 | S. cerevisiae deletion strains, locus YJL134W, strain LCB3, active compounds read low 0.971 | S. cerevisiae deletion strains, locus YJL168C, strain set2, active compounds read low 0.991 | S. cerevisiae deletion strains, locus YJL187C, strain SWE1 (second series), active compounds read low 1 | [6] 0.975 | S. cerevisiae deletion strains, locus YKL009W, strain mrt4, active compounds read low 0.953 | S. cerevisiae deletion strains, locus YKL068W, active compounds read low 0.985 | S. cerevisiae deletion strains, locus YKL085W, strain MDH1 (second series), active compounds read low 0.988 | S. cerevisiae deletion strains, locus YKL085W, strain MDH1, active compounds read low 0.988 | S. cerevisiae deletion strains, locus YKL190W, strain CNB1, active compounds read low 0.98 | S. cerevisiae deletion strains, locus YKR001C, strain vps1, active compounds read low 0.978 | [7] 0.964 | S. cerevisiae deletion strains, locus YLR058C, strain SHM2, active compounds read low 0.975 | S. cerevisiae deletion strains, locus YLR102C, strain apc9, active compounds read low 0.991 | [8] 0.99 | S. cerevisiae deletion strains, locus YLR268W, strain sec22, active compounds read low 0.953 | S. cerevisiae deletion strains, locus YLR330W, strain CHS5, active compounds read low 0.986 | S. cerevisiae deletion strains, locus YLR371W, strain rom2, active compounds read low 0.986 | S. cerevisiae deletion strains, locus YLR418C, strain cdc73, active compounds read low 0.975 | S. cerevisiae deletion strains, locus YML016C, strain PPZ1, active compounds read low 0.977 | S. cerevisiae deletion strains, locus YML032C, strain rad52, active compounds read low 0.976 | S. cerevisiae deletion strains, locus YML124C, strain tub3, active compounds read low 0.992 | S. cerevisiae deletion strains, locus YMR078C, strain ctf18, active compounds read low 0.989 | S. cerevisiae deletion strains, locus YMR223W, strain ubp8, active compounds read low 1 | S. cerevisiae deletion strains, locus YMR307W, strain GAS1, active compounds read low 0.951 | S. cerevisiae deletion strains, locus YNL067W, strain RPL9B, active compounds read low 1.03 | [9] 1.01 | S. cerevisiae deletion strains, locus YNL233W, strain BNI4, active compounds read low 1.03 | S. cerevisiae deletion strains, locus YNL250W, strain rad50, active compounds read low 0.998 | S. cerevisiae deletion strains, locus YNL271C, strain bni1, active compounds read low 0.989 | S. cerevisiae deletion strains, locus YNL298W, strain CLA4, active compounds read low 0.984 | S. cerevisiae deletion strains, locus YNL307C, strain MCK1, active compounds read low 0.994 | S. cerevisiae deletion strains, locus YNR052C, strain pop2, active compounds read low 1.04 | S. cerevisiae deletion strains, locus YOL012C, strain htz1 0.912 | S. cerevisiae deletion strains, locus YOL147C, strain pex11, active compounds read low 0.989 | S. cerevisiae deletion strains, locus YOR061W, strain CKA2, active compounds read low 0.944 | S. cerevisiae deletion strains, locus YOR069W, strain VPS5, active compounds read low 0.986 | S. cerevisiae deletion strains, locus YOR136W, strain idh2, active compounds read low 0.994 | S. cerevisiae deletion strains, locus YOR144C, strain elg1, active compounds read low 0.991 | S. cerevisiae deletion strains, locus YOR184W, strain ser1, active compounds read low 0.954 | S. cerevisiae deletion strains, locus YOR316C, strain cot1, active compounds read low 0.992 | [10] 0.988 | S. cerevisiae deletion strains, locus YPR119W, strain clb2, active compounds read low 1.01 | S. cerevisiae deletion strains, locus YPR141C, strain kar3, active compounds read low 0.989 | S. cerevisiae deletion strains, locus YPR163C, strain tif3, active compounds read low 0.987 | S. cerevisiae deletion strains, locus YPR167C, strain met16, active compounds read low 0.996 | S. cerevisiae deletion strains, strain wtn01, active compounds read low 0.98 | [11] 0.979

FC(F)(F)c1cc(-c2ccco2)nc2cc(-c3ccco3)nn12
inactive: S. cerevisiae deletion strains, locus YCL061C, strain MRC1, active compounds read low 0.98 | [2] 0.972 | S. cerevisiae deletion strains, locus YDR150W, strain NUM1, active compounds read low 0.889 | [3] 0.97 | [4] 0.958 | [5] 0.722 | S. cerevisiae deletion strains, locus YHR087W, strain rtc3, active compounds read low 0.935 | S. cerevisiae deletion strains, locus YJL187C, strain SWE1, active compounds read low 0.973 | S. cerevisiae deletion strains, locus YJR075W, strain HOC1, active compounds read low 0.903 | S. cerevisiae deletion strains, locus YLR058C, strain SHM2 (second series), active compounds read low 0.96 | S. cerevisiae deletion strains, locus YLR085C, strain ARP6, active compounds read low 0.829 | [8] 0.883 | S. cerevisiae deletion strains, locus YML094W, strain GIM5, active compounds read low 0.889 | S. cerevisiae deletion strains, locus YMR219W, strain ESC1, active compounds read low 1 | [9] 0.949 | S. cerevisiae deletion strains, locus YNL298W, strain CLA4 (second series), active compounds read low 0.859 | S. cerevisiae deletion strains, locus YNL322C, strain KRE1, active compounds read low 0.997 | S. cerevisiae deletion strains, locus YPL055C, strain LGE1, active compounds read low 0.851 | [11] 0.988
active: S. cerevisiae deletion strains, locus YAL013W, strain DEP1, active compounds read low 0.869 | [1] 0.908 | [6] 0.881 | [7] 0.729 | S. cerevisiae deletion strains, locus YMR263W, strain SAP30, active compounds read low 0.899 | S. cerevisiae deletion strains, locus YNR030W, strain Alg12, active compounds read low 0.798 | [10] 0.844 | S. cerevisiae deletion strains, locus YPR135W, strain CTF4, active compounds read low 0.594
